Inhibition data for 52 molecules are collected here from PubChem BioAssay AID1532 (PCMD, 2009).

Hit rate of the full screen: of about 110,000 compounds, about 420 (0.38%) were called active. No stated cut-off is given here; in the data, active means inhibition above about 30% (passing the limit was not always enough); inconclusive means no clear call, values can overlap the other calls. For the sample, actives were picked, then their nearest neighbours and some compounds at random.

In this assay the test system is RmlC (dTDP-4-dehydrorhamnose 3,5-epimerase) and RmlD (dTDP-4-dehydrorhamnose reductase), coupled enzyme assay. Briefly: RmlC and RmlD coupled enzyme inhibitors, primary screen, biochemical, 384-well, compound mixtures, retest (AID 1532). The following applies: 384-well mixture HTS, at 5.5 µM, stronger effect = higher value.
Setting [1] is: measured here: mean retest inhibition.

For orientation: inhibition means the change of the read-out against control, counted positive when it falls. With `C#CCOCCOCCOCCNc1nc(N2CCN(C(=O)C([C@@H](C)CC)n3cc(C(N)COC(=O)C(F)(F)F)nn3)CC2)nc(N2CCN(C(=O)[C@H](Cc3ccc(O)cc3)n3cc(C(N)[C@H](C)CC)nn3)CC2)n1` (some centres not stated), the inhibition is -15.9% (inactive).
The same measure, in the same setting: in the case of `C[C@@H]1CC[C@]2(O[C@@H](CCO)C[C@H](O)[C@H]2O)O1` it was -20.2% (inactive); in that of `O=C(NCc1ccccc1)c1onc(CSc2ccncc2)c1C(=O)NCc1ccccc1`, 2.05% (inactive).
Same read-out and setting: in the case of `COc1ccc(CNC(=O)c2cc3c(=O)n4ccccc4nc3n(CC3CCCO3)c2=N)cc1` (configuration not stated) it was -12.4% (inactive); in that of `C=C1CCN([C@@H](Cc2ccccc2)C(=O)N2CCOCC2)S(=O)(=O)c2ccccc21`, -7.13% (inactive); in that of `CC(NC(=O)Nc1ccccc1)C(c1cccs1)N1CCN(c2ccccc2)CC1` (configuration not stated), 10.1% (inactive).
Same read-out and setting: in the case of `CCN1C(=O)N[C@@H](c2ccccc2)[C@H](C(C)=O)[C@H]1C` it was -8.96% (inactive).
In the case of `O=C(NC1CC1)C1=C[C@H](c2c[nH]c3ccccc23)C[C@H](OCc2ccc(CO)cc2)O1`, the inhibition is 7.9% (inactive).
For `COc1ccc(CN2CC[C@H]3C=CC[C@@H](C(=O)N4CCOCC4)[C@H]3C2=O)cc1OC`, the inhibition is 7.97% (inactive).
Still for that read-out and setting: in the case of `CC(=O)c1ccc2c(ccc3ccccc32)c1` it was 5.48% (inactive).
Consider `CCO[C@H]1OC(C(=O)N2CCN(Cc3ccccc3)CC2)=C[C@@H](c2cn(C(C)=O)c3ccccc23)[C@@H]1CCCO`, for which the inhibition was 77% (inactive). The inhibition under setting [1] was 8.54%.
`Cc1cc(C(=O)Nc2c(C)n(C)n(-c3ccccc3)c2=O)cs1`: the inhibition is -9.2% (inactive).
Still for that read-out and setting: for `NC(=O)CC(NC(=O)Cc1cccc2ccccc12)c1ccc(NCc2cc(F)ccc2F)c([N+](=O)[O-])c1` (configuration not stated) the value was -7.96% (inactive); for `C/C=C\C=C\C(=O)N1CC2(CC(c3cccc(NC(=O)/C(C)=C\C)c3)=NO2)C[C@H]1C(N)=O` (some centres not stated), -0.91% (inactive).
Same read-out and setting: for `COc1ccc(C[C@H]2CN3C(=NC[C@H]3C)N2CCNC(=O)CCC2CCCCC2)cc1` the value was 6.01% (inactive); for `CC(C)[C@@H]1NC(=O)c2cc([N+](=O)[O-])cc(I)c2NCCC[C@@H](C(=O)NC(CC(=O)O)C(N)=O)NC(=O)[C@H](CO)NC1=O` (some centres not stated), -19.9% (inactive).
Regarding `O=c1c(-c2ccccc2)coc2cc(O)ccc12`, the inhibition was 44.3% (inactive). Besides, the inhibition under setting [1] was 18%.
As for `CCOC(=O)c1sc(NC(=O)CSc2nc3c(c(=O)n2-c2ccccc2)SCC3)c(C(=O)OCC)c1C`, the inhibition is -104% (inactive).
For `COc1ccc(C#Cc2c(-c3ccc(OC)cc3)oc3ccc(-c4ccc5c(c4)OCO5)cc23)cc1`, under setting [1], the inhibition was 110%.
In the case of `NC(=O)c1sc2nc3c(c(-c4ccccc4)c2c1N)CCC3`, the inhibition was -14.4% (inactive).
The same measure, in the same setting: in the case of `COC(=O)C1=C(C(=O)OC)[C@@H]2N(C)c3ccccc3[C@@]23C[C@@H](C(=O)OC)N(C(C)=O)C3=N1` it was 1.9% (inactive).
With `CCOC(=O)c1cccc(NC(=O)c2ccc(F)cc2F)c1`, the inhibition was -9.66% (inactive).
As for `C#CCOCCOCCOCCNc1nc(N2CCN(C(=O)[C@H](CCC(=O)O)n3cc(C(N)CO)nn3)CC2)nc(N2CCN(C(=O)[C@H](CCCCN)n3cc(C(N)[C@H](C)CC)nn3)CC2)n1` (some centres not stated), the inhibition is 2.59% (inactive).
In the case of `CCCn1c(=NC(C)=O)c(C(=O)OCC)cc2c(=O)n3ccccc3nc21`, the inhibition was 48.4% (active). Under setting [1], the inhibition came out at 60.1%.
Regarding `C#CCNC(=O)[C@H](Cc1ccc(C(=O)c2ccccc2)cc1)NC(=O)OC(C)(C)C`, the inhibition is -13.5% (inactive).
`CCC1(CC)C(=O)C2=C3C1[C@H](C(=O)OC)C=C(C(=O)OC)C[C@H]3[C@H]1C(=O)N(Cc3ccccc3)C(=O)[C@H]1[C@H]2C` (some centres not stated): the inhibition was -0.95% (inactive).
On the same count and under the same terms, in the case of `CNC(=O)c1[nH]cnc1C(=O)N[C@@H](CC(C)C)C(=O)OC(C)(C)C` it was -13.2% (inactive); in that of `COC(C[C@@H](O)[C@H](C)[C@H](O)COCc1ccccc1)OC`, 2.05% (inactive); in that of `O=C1N[C@H](Cc2ccccc2)C(=O)N[C@H]1Cc1cn(S(=O)(=O)c2ccccc2)c2ccccc12`, -14.5% (inactive).
For the molecule `C=CC1C(OC2OC(CO)C(O)C(O)C2O)OC=C(C(=O)OC)C1CC1CC(=O)CC(CC(=O)CCc2ccc(O)cc2)O1` (configuration not stated), the inhibition is 3.85% (inactive).
Same read-out and setting: in the case of `C=C1CCN([C@H](C(=O)NCc2cc(OC)c(OC)c(OC)c2)C(C)C)S(=O)(=O)c2ccccc21` it was 5.25% (inactive).
With `CCOC(=O)c1ccccc1NC(=O)c1c(N)n(C)c(=O)[nH]c1=O`, the inhibition was 7.68% (inactive).
As to `CNC(=O)c1cc2c(ccc3ccccc32)oc1=N`, the inhibition is 52.7% (active). The inhibition under setting [1] turned out to be 155%.
For the molecule `COC(=O)CCCC1=CC2=CC(=O)C(C)(OC(=O)c3cccs3)C(=O)C2=CN1CC1CC1` (configuration not stated), the inhibition was 1.92% (inactive).
Same read-out and setting: in the case of `O=C(Nc1ccccc1)c1ccccc1NC(=O)C(F)(F)F` it was 8.91% (inactive).
With `c1ccc(-c2ccnc3nc(-n4cccc4)nn23)cc1`, the inhibition was -3.61% (inactive).
Same read-out and setting: in the case of `COc1ccc(C2/C=C\CN(CC(C)C)CC(=O)N2Cc2ccc(F)cc2)cc1` (configuration not stated) it was -6.08% (inactive).
The same measure, in the same setting: in the case of `O=C(O)C1=C[C@H](c2cccs2)C[C@H](OCCCCO)O1` it was 5.69% (inactive); in that of `CCO[C@H]1OC(C(=O)NCc2ccccc2)=C[C@@H](c2coc3ccccc3c2=O)[C@@H]1CCCO`, 1.17% (inactive).
Still for that read-out and setting: in the case of `COC(=O)COc1ccc2oc(=O)cc(C)c2c1` it was 10.6% (inactive); in that of `CNC(=O)c1[nH]cnc1C(=O)N[C@@H](CC(C)C)C(=O)OCc1ccccc1`, 1.9% (inactive).
Regarding `COCc1cc(=O)[nH]c2cc(NC(=O)C(F)(F)F)c(C)cc12`, the inhibition is 39.2% (active). For the same molecule, the inhibition under setting [1] is 46.2%.
As to `OCC[C@H]1C[C@H](O)[C@@H](O)[C@]2(CCCCO2)O1`, the inhibition was 7.31% (inactive).
`Cc1ccc(NC(=O)N2CCSc3ccccc32)cc1`: the inhibition was -8.05% (inactive).
For `COc1ccc(OC)c2[nH]c(=O)c(CCNC(=O)C(C)(C)C)cc12`, the inhibition is 8.84% (inactive).
Same read-out and setting: for `NC(N)=NCCCc1cn(CC(=O)N2CCNCC2)nn1` the value was -8.74% (inactive); for `N#CCc1c(C#N)c(N)nc(N2CCCC2)c1C#N`, 14.6% (inactive); for `COC(=O)COc1cccc2c(=O)n(CC(=O)NCCc3ccc(OC)c(OC)c3)ccc12`, 9.94% (inactive).
On the same count and under the same terms, for `NC(=O)CC[C@@H]1NC(=O)[C@@H]2CCCN2C(=O)c2cc([N+](=O)[O-])cc(F)c2NCCC[C@@H](C(N)=O)NC1=O` the value was -71.2% (inactive); for `CCCC[C@@H]1CN=C(N)N1CCCC`, -28.4% (inactive).
Still for that read-out and setting: for `C#Cc1ccc([C@@H]2C=C(C(=O)O)O[C@H](OCCCCO)C2)cc1` the value was -5.63% (inactive); for `CN(Cc1ccccc1)C(=O)COc1ccccc1`, -9.33% (inactive).
